# Reference: PubChem BioAssay (NCI)
# About 83,000 compounds went through this panel and 20% of them were active in at least one assay; those are over-represented in the sample as a whole.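 Method: cells in 96-well plates; compound added at one concentration; 48 h incubation; percent growth measured; values under 10 scored active.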 Unmarked numbers belong to inactive results. Activity calls are given as the source filed them.
# What was measured:
# Test in all cases: NCI-60 one-dose screen, 48 h (100 = growth as untreated, 0 = no growth, -100 = all killed)
# RPMI-8226 leukemia = conditions: 10 µM unless noted
# OVCAR-8 ovarian = conditions: 10 µM unless noted
# OVCAR-5 ovarian = conditions: 10 µM unless noted
# OVCAR-4 ovarian = conditions: 10 µM unless noted
# SK-OV-3 ovarian = conditions: 10 µM unless noted
# IGROV1 ovarian = conditions: 10 µM unless noted
# OVCAR-3 ovarian = conditions: 10 µM unless noted
# HS 578T breast = conditions: 10 µM
# NCI/ADR-RES ovarian = conditions: 10 µM unless noted
# T-47D breast = conditions: 10 µM unless noted
# BT-549 breast = conditions: 10 µM unless noted
# MDA-MB-435 melanoma = conditions: 10 µM unless noted
# SW-620 colon = conditions: 10 µM unless noted
# MCF7 breast = conditions: 10 µM unless noted
# HCT-116 colon = conditions: 10 µM unless noted
# HCC-2998 colon = conditions: 10 µM unless noted
# KM12 colon = conditions: 10 µM unless noted
SMILES,growth (RPMI-8226 leukemia),growth (OVCAR-8 ovarian),growth (OVCAR-5 ovarian),growth (OVCAR-4 ovarian),growth (SK-OV-3 ovarian),growth (IGROV1 ovarian),growth (OVCAR-3 ovarian),growth (HS 578T breast),growth (NCI/ADR-RES ovarian),growth (T-47D breast),growth (BT-549 breast),growth (MDA-MB-435 melanoma),growth (SW-620 colon),growth (MCF7 breast),growth (HCT-116 colon),growth (HCC-2998 colon),growth (KM12 colon)
Oc1ccc(CCCCCCc2ccc(O)cc2)cc1,64.7%,44.1%,86.1%,50%,71.5%,60.4%,83.1%,103%,33.3%,65%,50.3%,71.4%,58.1%,35.9%,66.8%,92.3%,59%
COc1cc(C2=NOC(c3cc(OC)c(OC)c(OC)c3)C2)ccc1OCCCCOc1cc2c(cc1OC)C(=O)N1CCC[C@H]1C=N2 (stereo partly drawn),-27.3% (active),6.96% (active),9.04% (active),-35.6% (active),10.4%,-3.57% (active),-34.1% (active),-10.4% (active),18.4%,-11.9% (active),-96.8% (active),-74.1% (active),-31.7% (active),-5.09% (active),2.63% (active),-57.4% (active),-24.3% (active)
CCCCC(CCc1ccccn1)C(=O)c1ccccc1 (stereo not drawn),106%,112%,109%,110%,110%,101%,116%,112%,104%,100%,108%,111%,112%,105%,109%,111%,136%
Cc1nc2n[nH]c(N)c2nc1C,106%,95.1%,102%,106%,104%,97.9%,104%,114%,103%,101%,118%,107%,108%,94.8%,109%,103%,106%
Clc1ccccc1Nc1nnc(-c2ccncc2)s1,89.2%,100%,107%,94.5%,105%,101%,110%,94.9%,102%,89.5%,90.4%,93.6%,91.6%,96%,102%,106%,107%
O=[N+]([O-])c1ccccc1CN1CCCCC1,109%,108%,102%,114%,127%,114%,109%,118%,104%,115%,98.4%,109%,106%,108%,106%,101%,128%
O=C(NO)c1ccc(NCc2csc3ccccc23)cc1,35.7%,42%,73.4%,67.8%,81.8%,55.6%,66.8%,70.5%,6.83% (active),41.5%,77.6%,82.4%,61.5%,83%,34.4%,73.5%,66.9%
O=C(Nc1ccc(Br)cc1)Nc1ccccc1Cl,50%,79.8%,90.1%,75.1%,84.6%,63.9%,88.1%,99.7%,80%,74.9%,103%,102%,96.4%,71%,71.8%,91%,90.4%
COc1ccc2[nH]c(O)c(/C=c3/ccc4c(c3)N=C(c3ccc(C(F)(F)F)cc3)N=4)c2c1,77.1%,87.1%,113%,80.5%,112%,55.2%,77.5%,72.8%,84.7%,57.4%,81.2%,76.5%,86.4%,45.1%,56%,97.7%,75.1%
O=C(/C=C/c1cc([N+](=O)[O-])ccc1Cl)c1ccccc1,20.9%,96.3%,96.1%,97.2%,95.4%,70.5%,102%,98.6%,93.6%,72.3%,86.3%,86%,6.41% (active),20.6%,-100% (active),103%,5.35% (active)
COc1ccc(OC)c(Nc2nc(-c3c(C)nc4sccn34)cs2)c1,41.9%,74.5%,97.9%,78%,103%,90.8%,94.7%,73.1%,77.8%,26.3%,84.8%,66.1%,84.2%,39.1%,84.6%,91.3%,69.2%
O=C(NCCNC(=O)c1cc(S(=O)(=O)NCCc2ccccc2)c(O)c(O)c1O)c1cc(S(=O)(=O)NCCc2ccccc2)c(O)c(O)c1O,79.5%,40.2%,82.3%,62.3%,33.1%,31.5%,19.7%,52.2%,76.1%,84.1%,48.8%,35.2%,54.7%,34.9%,33.5%,38.6%,34.1%
O=C(O)c1cn(-c2ccccc2)nc1-c1ccc(O)cc1,96.7%,90.8%,101%,92.2%,92.4%,111%,,94.2%,101%,101%,99.3%,103%,98.5%,88.7%,96.4%,95.5%,
COc1ccc2c(c1)N(CCO)C1=C(C(=O)OC1)C2c1cccc(Br)c1 (stereo not drawn),18.5%,14.6%,32.1%,52.6%,28.5%,11.2%,-51.6% (active),10.7%,10.7%,72%,15.9%,-51% (active),22.5%,16.1%,3.89% (active),,-31.2% (active)
CCCCCCCCCCCCCCCCCC1=NC(C)(C)CN1C(C)(C)CO,-35.3% (active),-80.4% (active),37.9%,3.31% (active),-40% (active),,-1.05% (active),15.3%,-7.97% (active),-19.5% (active),64.7%,-68.7% (active),-100% (active),-81% (active),-100% (active),-100% (active),-100% (active)
C#CC[C@@H]1C[C@]2(C)[C@H]3CC[C@@H]4[C@H]5C(C(=C)C)CC[C@]5(C(=O)NCCCCCCCCN)CC[C@@]4(C)[C@]3(C)CC[C@H]2C(C)(C)[C@H]1OC(C)=O (stereo partly drawn),0.0796% (active),91.3%,108%,45.9%,124%,85.7%,55.4%,109%,93.8%,,97.5%,76.5%,,-18.9% (active),-88.5% (active),91.1%,61.9%
CC1CN(CCCOC(=O)Nc2ccc(Cl)cc2)CCN1C(C)(C)C (stereo not drawn),100%,104%,105%,111%,93.8%,100%,104%,116%,99.6%,90%,101%,,110%,99%,100%,101%,106%
O=C(c1ccc(C(F)(F)F)c(Cl)c1)N(Cc1ccc(Cl)cc1)c1ccc(-c2cc(C(F)(F)F)[nH]n2)c(O)c1,1.58% (active),11%,17.3%,19.9%,-4.32% (active),15.2%,6.9% (active),3.66% (active),2.97% (active),,14.6%,10.1%,17.2%,4.31% (active),3.75% (active),13.6%,10%
C#CC[C@@H]1C[C@]2(C)[C@H]3CC=C4[C@H]5CC(C)(C)CC[C@]5(C(=O)NCCCCN)CC[C@@]4(C)[C@]3(C)CC[C@H]2C(C)(C)[C@H]1OC(C)=O,-10.2% (active),3.77% (active),21.7%,50.1%,116%,32.8%,49.3%,94.3%,81.7%,,97.8%,-34.2% (active),,4.27% (active),-31% (active),1.58% (active),6.43% (active)
